Experimental data reported in the supplement of paper PMC11732987, “Enantioselective OTUD7B fragment discovery through chemoproteomics screening and high-throughput optimisation” (Communications Chemistry, 2025).

Tests used:
Assay in all cases: log2 ratio of Biotin-Ahx-Ub-VS probe labelling (fragment/DMSO); higher = less target engagement (more negative = stronger competition), active = hit call of the paper (q ≤ 0.05, log2 ratio ≤ -1)
Details in all cases: compound concentration: 200 uM; treatment time: 3 h
USP19 = biological target: T1, USP19 (UniProt O94966)
T1 sequence (whole entry): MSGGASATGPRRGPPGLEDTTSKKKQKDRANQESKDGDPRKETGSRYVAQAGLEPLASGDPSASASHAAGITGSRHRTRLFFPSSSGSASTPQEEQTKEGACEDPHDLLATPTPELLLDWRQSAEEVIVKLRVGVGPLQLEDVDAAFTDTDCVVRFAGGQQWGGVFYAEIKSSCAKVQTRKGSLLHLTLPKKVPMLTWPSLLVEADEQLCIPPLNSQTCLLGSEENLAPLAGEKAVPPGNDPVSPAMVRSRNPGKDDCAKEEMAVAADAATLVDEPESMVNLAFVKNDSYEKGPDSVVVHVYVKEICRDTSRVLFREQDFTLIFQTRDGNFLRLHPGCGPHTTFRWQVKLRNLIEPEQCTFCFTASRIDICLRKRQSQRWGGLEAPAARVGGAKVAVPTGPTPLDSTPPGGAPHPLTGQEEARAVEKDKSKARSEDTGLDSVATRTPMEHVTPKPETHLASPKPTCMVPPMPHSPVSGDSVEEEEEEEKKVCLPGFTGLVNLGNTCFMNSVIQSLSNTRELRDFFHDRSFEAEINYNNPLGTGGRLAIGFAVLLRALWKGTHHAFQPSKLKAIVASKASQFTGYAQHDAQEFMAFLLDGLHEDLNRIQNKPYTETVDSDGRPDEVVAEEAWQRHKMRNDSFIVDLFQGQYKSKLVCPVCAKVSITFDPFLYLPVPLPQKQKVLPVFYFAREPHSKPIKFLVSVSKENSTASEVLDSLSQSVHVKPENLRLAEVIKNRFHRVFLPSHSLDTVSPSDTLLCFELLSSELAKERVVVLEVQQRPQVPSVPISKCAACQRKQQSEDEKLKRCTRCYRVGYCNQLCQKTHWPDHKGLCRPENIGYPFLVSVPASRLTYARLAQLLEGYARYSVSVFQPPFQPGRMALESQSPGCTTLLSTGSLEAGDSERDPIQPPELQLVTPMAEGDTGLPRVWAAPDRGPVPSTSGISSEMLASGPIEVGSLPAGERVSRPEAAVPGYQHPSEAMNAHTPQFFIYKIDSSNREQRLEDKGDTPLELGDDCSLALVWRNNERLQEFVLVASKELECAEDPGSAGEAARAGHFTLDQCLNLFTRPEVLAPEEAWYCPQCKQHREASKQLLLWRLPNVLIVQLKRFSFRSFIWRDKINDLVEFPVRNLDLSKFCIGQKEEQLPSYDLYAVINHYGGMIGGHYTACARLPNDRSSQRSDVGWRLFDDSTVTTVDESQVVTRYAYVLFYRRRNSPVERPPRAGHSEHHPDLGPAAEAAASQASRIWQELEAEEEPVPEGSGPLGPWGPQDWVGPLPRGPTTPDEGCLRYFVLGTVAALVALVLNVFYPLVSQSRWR
Method in brief: (§1)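 Labelled DUBs from HEK293T lysate were NeutrAvidin-enriched, digested with LysC and trypsin, and run by diaPASEF LC-MS/MS. Before that, each 495 µg sample in Tris/CHAPS/IGEPAL buffer with protease inhibitors was treated in triplicate with fragment at 200 µM or vehicle for 3 h, then with Biotin-Ahx-Ub-VS at 0.5 µM final for 1 h. Values are average log2 ratios of fragment over vehicle by unpaired t-test, based on global-median-normalised Spectronaut label-free quantities from proteins with ≥2 unique peptides.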

USP22 = biological target: T2, USP22 (UniProt Q9UPT9)
T2 sequence (whole entry): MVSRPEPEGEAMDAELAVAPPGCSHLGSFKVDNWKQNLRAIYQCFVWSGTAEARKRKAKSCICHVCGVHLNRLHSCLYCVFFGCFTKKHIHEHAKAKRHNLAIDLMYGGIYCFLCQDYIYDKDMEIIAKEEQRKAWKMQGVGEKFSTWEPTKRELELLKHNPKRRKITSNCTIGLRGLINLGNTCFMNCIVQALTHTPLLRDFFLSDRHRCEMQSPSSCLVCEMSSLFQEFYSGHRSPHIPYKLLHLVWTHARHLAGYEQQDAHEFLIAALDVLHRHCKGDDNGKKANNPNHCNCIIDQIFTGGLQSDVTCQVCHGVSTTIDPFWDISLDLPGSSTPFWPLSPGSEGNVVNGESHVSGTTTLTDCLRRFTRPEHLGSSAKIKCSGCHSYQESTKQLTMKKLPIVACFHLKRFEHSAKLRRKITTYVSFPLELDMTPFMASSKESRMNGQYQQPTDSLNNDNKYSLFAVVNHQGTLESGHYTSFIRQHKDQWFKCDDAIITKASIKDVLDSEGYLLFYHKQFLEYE
Method in brief: as §1

USP24 = USP24 (UniProt Q9UPU5)
USP24, sequence (Q9UPU5 whole entry): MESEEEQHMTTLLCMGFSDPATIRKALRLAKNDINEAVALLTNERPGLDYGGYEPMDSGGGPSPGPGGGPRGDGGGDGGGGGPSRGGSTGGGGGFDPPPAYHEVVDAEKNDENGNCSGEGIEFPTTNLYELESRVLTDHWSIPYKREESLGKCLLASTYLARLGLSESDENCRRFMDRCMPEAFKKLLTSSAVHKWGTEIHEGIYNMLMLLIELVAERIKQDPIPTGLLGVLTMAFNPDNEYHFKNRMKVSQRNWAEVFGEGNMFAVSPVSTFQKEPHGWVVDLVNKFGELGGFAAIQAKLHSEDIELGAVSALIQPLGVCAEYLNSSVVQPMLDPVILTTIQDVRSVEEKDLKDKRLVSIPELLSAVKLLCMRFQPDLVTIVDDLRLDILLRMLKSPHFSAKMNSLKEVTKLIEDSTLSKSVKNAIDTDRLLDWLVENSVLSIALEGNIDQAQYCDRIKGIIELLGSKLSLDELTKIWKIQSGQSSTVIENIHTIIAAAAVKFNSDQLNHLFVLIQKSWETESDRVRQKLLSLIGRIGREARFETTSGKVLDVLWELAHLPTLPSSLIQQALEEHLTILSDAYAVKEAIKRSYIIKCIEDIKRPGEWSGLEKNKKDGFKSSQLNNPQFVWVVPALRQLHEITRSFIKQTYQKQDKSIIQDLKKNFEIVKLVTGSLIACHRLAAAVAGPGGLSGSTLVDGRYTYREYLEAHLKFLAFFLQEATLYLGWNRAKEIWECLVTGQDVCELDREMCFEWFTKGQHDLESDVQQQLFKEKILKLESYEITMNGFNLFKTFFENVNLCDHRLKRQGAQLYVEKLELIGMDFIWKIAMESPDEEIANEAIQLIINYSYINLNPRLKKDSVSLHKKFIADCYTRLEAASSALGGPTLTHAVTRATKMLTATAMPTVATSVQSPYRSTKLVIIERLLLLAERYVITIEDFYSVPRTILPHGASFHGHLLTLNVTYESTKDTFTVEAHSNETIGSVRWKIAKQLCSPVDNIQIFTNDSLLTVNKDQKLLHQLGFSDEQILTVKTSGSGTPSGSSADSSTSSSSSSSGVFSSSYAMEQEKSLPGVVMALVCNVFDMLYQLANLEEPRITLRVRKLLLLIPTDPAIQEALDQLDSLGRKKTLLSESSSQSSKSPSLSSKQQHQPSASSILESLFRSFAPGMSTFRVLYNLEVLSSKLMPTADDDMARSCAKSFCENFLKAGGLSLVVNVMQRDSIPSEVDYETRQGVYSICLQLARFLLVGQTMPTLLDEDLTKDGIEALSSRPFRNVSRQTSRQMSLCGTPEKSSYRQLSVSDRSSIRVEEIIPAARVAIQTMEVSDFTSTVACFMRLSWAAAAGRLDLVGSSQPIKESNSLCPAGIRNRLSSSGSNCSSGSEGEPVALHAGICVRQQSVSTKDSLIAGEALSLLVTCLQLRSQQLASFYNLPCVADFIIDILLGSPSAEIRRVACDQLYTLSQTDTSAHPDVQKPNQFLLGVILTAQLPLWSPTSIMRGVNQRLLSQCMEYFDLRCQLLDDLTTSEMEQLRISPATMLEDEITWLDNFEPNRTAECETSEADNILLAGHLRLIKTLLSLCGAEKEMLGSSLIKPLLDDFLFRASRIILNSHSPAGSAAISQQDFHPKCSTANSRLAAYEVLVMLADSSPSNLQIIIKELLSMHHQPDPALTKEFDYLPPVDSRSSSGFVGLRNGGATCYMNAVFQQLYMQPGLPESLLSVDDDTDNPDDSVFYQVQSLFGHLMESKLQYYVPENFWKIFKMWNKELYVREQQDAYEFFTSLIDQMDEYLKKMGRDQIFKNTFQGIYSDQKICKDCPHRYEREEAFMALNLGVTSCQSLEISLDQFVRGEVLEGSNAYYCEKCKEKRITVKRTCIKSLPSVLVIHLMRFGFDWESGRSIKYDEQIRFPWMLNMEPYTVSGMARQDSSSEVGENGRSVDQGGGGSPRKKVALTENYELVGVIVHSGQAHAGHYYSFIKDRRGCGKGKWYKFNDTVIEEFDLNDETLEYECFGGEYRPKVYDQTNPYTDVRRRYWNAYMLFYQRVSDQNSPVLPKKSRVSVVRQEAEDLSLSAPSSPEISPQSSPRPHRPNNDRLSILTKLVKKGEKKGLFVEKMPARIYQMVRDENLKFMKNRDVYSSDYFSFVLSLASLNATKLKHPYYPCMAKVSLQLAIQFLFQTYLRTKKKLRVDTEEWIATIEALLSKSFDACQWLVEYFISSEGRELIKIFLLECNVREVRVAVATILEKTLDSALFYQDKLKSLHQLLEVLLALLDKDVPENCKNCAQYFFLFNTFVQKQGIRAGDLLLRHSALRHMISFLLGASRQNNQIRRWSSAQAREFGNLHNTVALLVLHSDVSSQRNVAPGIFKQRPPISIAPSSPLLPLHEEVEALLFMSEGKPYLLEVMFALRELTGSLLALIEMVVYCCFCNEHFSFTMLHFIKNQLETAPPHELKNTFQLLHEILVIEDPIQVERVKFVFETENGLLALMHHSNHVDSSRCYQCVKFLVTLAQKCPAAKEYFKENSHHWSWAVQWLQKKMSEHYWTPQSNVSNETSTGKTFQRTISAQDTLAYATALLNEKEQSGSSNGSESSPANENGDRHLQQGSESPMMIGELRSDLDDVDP
Method in brief: as §1

USP25 = biological target: T3, USP25 (UniProt Q9UHP3)
T3 sequence (whole entry): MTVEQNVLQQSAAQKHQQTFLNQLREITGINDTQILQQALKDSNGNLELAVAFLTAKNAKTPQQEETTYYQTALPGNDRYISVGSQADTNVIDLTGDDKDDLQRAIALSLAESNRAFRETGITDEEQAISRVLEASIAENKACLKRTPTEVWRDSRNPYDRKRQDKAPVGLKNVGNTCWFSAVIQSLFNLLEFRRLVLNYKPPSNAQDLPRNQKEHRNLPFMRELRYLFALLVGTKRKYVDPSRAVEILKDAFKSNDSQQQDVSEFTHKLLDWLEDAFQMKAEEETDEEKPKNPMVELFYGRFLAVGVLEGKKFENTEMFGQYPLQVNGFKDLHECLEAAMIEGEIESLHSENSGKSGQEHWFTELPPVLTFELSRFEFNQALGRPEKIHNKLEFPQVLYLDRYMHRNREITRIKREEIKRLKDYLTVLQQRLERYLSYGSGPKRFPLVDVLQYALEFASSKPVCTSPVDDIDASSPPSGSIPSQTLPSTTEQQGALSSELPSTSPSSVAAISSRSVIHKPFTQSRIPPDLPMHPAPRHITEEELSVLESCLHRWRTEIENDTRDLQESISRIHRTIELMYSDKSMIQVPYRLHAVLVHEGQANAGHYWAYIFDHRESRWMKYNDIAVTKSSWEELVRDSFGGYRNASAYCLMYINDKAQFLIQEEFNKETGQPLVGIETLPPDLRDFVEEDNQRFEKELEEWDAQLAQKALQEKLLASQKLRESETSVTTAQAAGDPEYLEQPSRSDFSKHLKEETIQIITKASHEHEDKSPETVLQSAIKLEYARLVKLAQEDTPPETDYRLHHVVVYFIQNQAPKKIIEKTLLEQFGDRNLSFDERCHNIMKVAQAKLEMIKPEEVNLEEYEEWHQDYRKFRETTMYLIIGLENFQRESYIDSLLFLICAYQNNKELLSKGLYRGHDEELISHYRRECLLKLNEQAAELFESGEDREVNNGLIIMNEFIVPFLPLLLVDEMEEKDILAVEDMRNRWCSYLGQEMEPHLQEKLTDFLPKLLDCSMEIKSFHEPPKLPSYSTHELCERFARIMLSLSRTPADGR
Method in brief: as §1

USP28 = biological target: T4, USP28 (UniProt Q96RU2)
T4 sequence (whole entry): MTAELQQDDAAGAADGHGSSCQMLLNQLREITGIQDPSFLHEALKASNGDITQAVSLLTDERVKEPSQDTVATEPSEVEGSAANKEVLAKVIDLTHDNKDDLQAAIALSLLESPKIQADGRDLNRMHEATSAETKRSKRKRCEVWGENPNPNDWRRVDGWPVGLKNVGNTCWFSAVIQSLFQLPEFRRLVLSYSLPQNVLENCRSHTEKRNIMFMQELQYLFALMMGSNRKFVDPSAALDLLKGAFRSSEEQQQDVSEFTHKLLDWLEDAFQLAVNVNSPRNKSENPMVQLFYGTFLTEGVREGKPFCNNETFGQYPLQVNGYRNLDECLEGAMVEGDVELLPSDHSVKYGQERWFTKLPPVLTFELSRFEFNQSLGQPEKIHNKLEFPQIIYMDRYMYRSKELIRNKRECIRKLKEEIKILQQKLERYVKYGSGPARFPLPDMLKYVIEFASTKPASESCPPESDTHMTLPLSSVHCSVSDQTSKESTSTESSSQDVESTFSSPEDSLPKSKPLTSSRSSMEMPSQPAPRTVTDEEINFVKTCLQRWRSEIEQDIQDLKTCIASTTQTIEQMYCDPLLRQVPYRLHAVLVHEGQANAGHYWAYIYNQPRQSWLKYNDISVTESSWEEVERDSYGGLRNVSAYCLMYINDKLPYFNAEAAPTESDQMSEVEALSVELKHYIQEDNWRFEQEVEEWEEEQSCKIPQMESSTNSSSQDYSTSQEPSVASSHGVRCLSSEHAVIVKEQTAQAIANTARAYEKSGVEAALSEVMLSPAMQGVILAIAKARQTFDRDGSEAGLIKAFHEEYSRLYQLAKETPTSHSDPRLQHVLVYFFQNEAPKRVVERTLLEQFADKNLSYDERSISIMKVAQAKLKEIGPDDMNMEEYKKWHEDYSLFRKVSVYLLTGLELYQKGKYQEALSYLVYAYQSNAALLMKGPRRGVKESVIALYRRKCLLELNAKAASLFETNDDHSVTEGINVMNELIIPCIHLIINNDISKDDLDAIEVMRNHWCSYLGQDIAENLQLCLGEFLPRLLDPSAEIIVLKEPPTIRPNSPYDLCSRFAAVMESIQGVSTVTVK
Method in brief: as §1

Measured: log2 ratio of Biotin-Ahx-Ub-VS probe labelling

Cc1ccc(CN(CCO)C(=O)CCl)cc1
inactive: USP19 -0.37 | USP22 -0.0829 | USP24 -0.445 | USP25 -0.431 | USP28 -0.569
